Measurements published in PubChem BioAssay (NCATS).
Several values for one entry are separate records, joined by “and”; a condition that tells them apart may be missing. Equal entries are not always repeated. Records with an inconclusive call do not appear. Activity calls are given as the source filed them. Unless noted, calls come from the whole dose curve; as a rule, active = well fitted curve in the direction sought with a large enough effect; inconclusive = small, poorly fitted or top-dose-only effect, or another doubt; inactive = no such curve, though single readings can be large; an effect the other way counts as inactive or inconclusive.

Columns and labels:
[1] = Cell Viability - BJ (AID 421; calls by dose curve;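 note: potency is the fitted concentration of half-maximal effect; cells exposed to compound for 40 hours at 37 °C before readout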); details: BJ fibroblast viability, qHTS
In short: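 Normal human BJ foreskin fibroblasts, 1500/well in complete medium, treated 40 hr at 37 °C. Cellular ATP by CellTiter-Glo luminescence; normalized to DMSO and 100 uM tamoxifen, AC50 from Hill fit.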

[2] = Cell Viability - SK-N-SH (AID 435; calls by dose curve;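 note: potency is the fitted concentration of half-maximal effect; compound exposure lasted 40 h at 37 °C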); details: SK-N-SH neuroblastoma cell viability qHTS
In short: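 Human neuroblastoma line, 40 h exposure at 37 °C, ATP quantified via luciferase luminescence; DMSO and 100 uM tamoxifen define 0 and 100% inhibition for AC50 fitting.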

[3] = target: Mitogen-activated protein kinase 10 (Mus musculus) (UniProt Q61831); test: JNK3 AlphaScreen Assay (AID 530; active = well fitted curve in either direction with a large enough effect, not every such curve was filed as active;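 note: kinase came from lysate of stimulated human HepG2 cells; signal reports phosphorylation of biotinylated GST-cJun 1-79 at Ser73 with 10 µM ATP; % is set by controls: 0 for no effect and ±100 for the full control effect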); details: JNK3 lysate, c-Jun phosphorylation; series mostly up to 57.1 µM
In short: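 Activity was read by AlphaScreen after JNK3-containing HepG2 lysate (cytokine pre-activated) phosphorylated biotinylated GST-cJun with 10 uM ATP at room temperature. Phospho-Ser73 cJun antibody with Protein-A acceptor beads provided detection.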

[4] = Cell Viability - NIH 3T3 (AID 541); details: NIH 3T3 cell viability, qHTS; activity change, negative = cytotoxicity: at 92.2 µM (top of the series);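 note: cells exposed to compound for 40 hours; plate controls were DMSO alone for no effect and tamoxifen positive control for full effect; nearly all actives have a fitted effect of over 25% in size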
In short: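 Cells seeded at 1000/well, rested 5 hr at 37 °C, then dosed and incubated 40 hr at 37 °C. CellTiter-Glo added, 20 min room temperature, luminescence read. AC50 by Hill fit.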

[5] = Cell Viability - Mesenchymal (AID 546); details: mesenchymal cells viability, qHTS; activity change, negative = cytotoxicity: at 91.7 µM (top of the series);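 note: cells exposed to compound for 40 hours before reading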
In short: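 Human renal mesenchymal cells (glomerulus-derived), 1000 cells/well, 5 hr 37 °C pre-incubation; compound 40 hr, 37 °C; CellTiter-Glo, 20 min RT; luminescence; AC50 via Hill equation.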

[6] = Cellular Toxicity (caspase-3) HepG2 (AID 654); details: HepG2 caspase-3 activation, luminescence, 0% = DMSO only, 100% = tamoxifen; series mostly up to 92.2 µM;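 note: cells exposed to compound for 16 hours before reading; 0% = DMSO alone and 100% = caspase signal from 100 µM tamoxifen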
In short: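 Caspase 3/7 activation in HepG2 is measured as rising luminescence after a 16 hr treatment at 37 °C. Values are scaled between DMSO basal and 100 uM tamoxifen, and AC50 is fitted with the Hill equation.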

[7] = Cellular Toxicity (caspase-3) HUV-EC-C (AID 656); details: HUV-EC-C cells, caspase-3 activation (apoptosis), vehicle = 0, 100 µM tamoxifen = 100%; series mostly up to 92.2 µM
In short: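 Concentration-dependent caspase 3/7 induction was assessed in HUV-EC-C cells exposed for 16 hours. Data scaled between DMSO and tamoxifen (100 uM) controls.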

[8] = Cellular Toxicity (caspase-3) BJ (AID 658); details: BJ fibroblasts, luminescence, normalized: DMSO 0%, staurosporine 100%; series mostly up to 91.7 µM
In short: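 qHTS, BJ fibroblasts, 1000 cells/well; 5 hr preincubation, 16 hr compound, 37 °C; Caspase-Glo 3/7 reagent, 1 hr RT; luminescence. DMSO = 0%, 10 uM staurosporine = 100%. Hill-equation AC50.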

[9] = Cellular Toxicity (caspase-3) MRC-5 (AID 659); details: MRC-5 cells, luminescence, normalized: DMSO 0%, 10 µM staurosporine 100%; series mostly up to 91.7 µM
In short: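 MRC-5 fibroblasts, 1500/well; 16 h cpd, 37 °C; Caspase-Glo 3/7, 1 h RT; lumi read. Norm: DMSO = 0%, 10 uM staurosporine = 100%. Hill-fit AC50 from qHTS conc-response.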

[10] = Cellular Toxicity (caspase-3) Mesangial (AID 660); details: mesangial cells, normalized: DMSO 0%, 100 µM tamoxifen 100%; series mostly up to 91.7 µM;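 note: combined caspase 3 and 7 activity read by Caspase-Glo luminescence; cells exposed to compound for 16 h before the caspase read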
In short: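 Seed cells derived from normal human renal glomeruli, incubate 5 h, add compounds across concentrations and incubate 16 h at 37 °C. Caspase 3/7 activation is then quantified by luciferase light, with AC50 derived by Hill modeling.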

[11] = Cellular Toxicity (caspase-3) Hek293 (AID 664); details: HEK293 caspase-3 activation, DMSO = 0%, 100 µM tamoxifen = 100%; series mostly up to 92.2 µM;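 note: cells exposed to compound for 16 h at 37 °C before readout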
In short: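 qHTS, HEK293 (human embryonic kidney), 16 h cpd exposure in complete medium. Caspase-3/7 activation = luminescence increase; normalized to DMSO/100 uM tamoxifen; Hill-fit AC50.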

[12] = MultiTox-Fluor Cytotoxicity Assay - LYMP1-003 - Live Cells (AID 962); details: LYMP1-003 lymphoblastoid cells, MultiTox-Fluor live-cell protease fluorescence; series mostly up to 92.2 µM;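 note: cells exposed to compound for 16 hours at 37 °C; 0% = DMSO only and full loss = 92 µM tetraoctylammonium bromide; cytotoxic hits lower the live-cell protease signal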
In short: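 Acute cytotoxicity is scored as a drop in live-cell protease activity in human lymphoblastoid LYMP1-003 cells after 16 hr compound exposure at 37 C. AC50 values come from Hill-equation modelling of concentration-response data.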

[13] = Cell Viability - LYMP1-003 - Assay at 40 hr (AID 964); details: LYMP1-003 lymphoblastoid viability; series mostly up to 92.2 µM; note: % is set by controls: 0 for no effect and ±100 for the full control effect; nearly all actives have a fitted effect of over 60% in size
In short: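 Luminescent ATP signal (CellTiter-Glo) served as the viability read-out after 40 hr compound treatment of human lymphoblastoid LYMP1-003 cells at 37 C. Decreases in ATP were fitted with the Hill equation to give AC50.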

[14] = Cell Viability - LYMP2-011 (AID 969); details: LYMP2-011 lymphoblastoid cells viability; series mostly up to 92.2 µM;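 note: 0% = DMSO only and full inhibition = 92 µM tetraoctylammonium bromide; nearly all actives have a fitted effect of over 60% in size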
In short: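 In this qHTS cytotoxicity format, compounds are tested across concentrations on human lymphoblastoid cells in complete medium for 24 hours at 37 C. Viability is taken as cellular ATP measured by luciferase luminescence.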

[15] = Cell Viability - LYMP2-013 (AID 970); details: LYMP2-013 lymphoblastoid cells viability; series mostly up to 92.2 µM;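 note: cells exposed to compound for 24 h at 37 °C; 0% = DMSO only and full inhibition = tetraoctylammonium bromide control; nearly all actives have a fitted effect of over 55% in size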
In short: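 Cytotoxicity is scored as a concentration-dependent drop in intracellular ATP in human lymphoblastoid cells after 24 hr compound exposure at 37 C. ATP is quantified by luciferase luminescence, and AC50 values come from Hill-equation modeling.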

[16] = Cell Viability - LYMP2-017 (AID 972); details: LYMP2-017 lymphoblastoid cell viability; series mostly up to 92.2 µM; note: % is set by controls: 0 for no effect and ±100 for the full control effect; nearly all actives have a fitted effect of over 55% in size
In short: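 Cytotoxicity is scored as a concentration-dependent drop in cellular ATP in a human lymphoblastoid line after 24 hr treatment at 37 C. Values are AC50s from Hill-equation modelling.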

[17] = Cell Viability - LYMP2-010 (AID 981); details: LYMP2-010 lymphoblastoid cell viability, qHTS; series mostly up to 92.2 µM; note: % is set by controls: 0 for no effect and ±100 for the full control effect; nearly all actives have a fitted effect of over 55% in size
In short: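 Steps: seed 2500 LYMP2-010 cells per well; incubate 5 hr at 37 C; add compound; incubate 24 hr at 37 C; add CellTiter-Glo, wait 30 min at room temperature; read luminescence. Concentration-response fitted to Hill equation for AC50.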

[18] = Cell Viability - LYMP2-012 (AID 982); details: LYMP2-012 lymphoblastoid cell viability qHTS; series mostly up to 92.2 µM;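 note: cellular ATP by luciferase luminescence where a drop means cytotoxicity; cells exposed to compound for one day before reading; 0% = DMSO only and full loss = 92 µM tetraoctylammonium bromide; nearly all actives have a fitted effect of over 55% in size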
[19] = qHTS Assay for Identification of Small Molecule Inducers of Hypoxia Response (AID 2120; active = well fitted curve in the direction sought with a large enough effect in the signal ratio, with a control signal flat, not every such curve was filed as active; the % refers to the signal ratio; note: 0% is about no effect); details: hypoxia response reporter cells, beta-lactamase ratio readout; series mostly up to 104 µM
In short: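 Cell-based qHTS for reporter induction: hypoxia response element controlled beta-lactamase in ME-180 cells. Compounds incubated 17 h at 37 degrees C; activity from blue/green (460/530 nm) ratio, inducers ranked by AC50.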

[20] = target: Peroxisome proliferator-activated receptor alpha (Homo sapiens) (UniProt Q07869); test: qHTS assay for small molecule agonists of the peroxisome proliferator-activated receptor alpha (PPARalpha) signaling pathway (AID 651778); details: PathHunter PPARalpha complementation, chemiluminescence, 6 h; max response: hits give high values; note: % of control where 0% means no effect
In short: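 Enzyme-fragment complementation assay in which ligand-bound PPARalpha translocates and forms an active enzyme that generates chemiluminescence. Cells were plated overnight, exposed to compound for 6 hr at 37 C, and then given detection reagent for 60 min at room temperature.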

Sequence of Peroxisome proliferator-activated receptor alpha (Homo sapiens) (Q07869 whole entry, looked up, the tested form may be a part): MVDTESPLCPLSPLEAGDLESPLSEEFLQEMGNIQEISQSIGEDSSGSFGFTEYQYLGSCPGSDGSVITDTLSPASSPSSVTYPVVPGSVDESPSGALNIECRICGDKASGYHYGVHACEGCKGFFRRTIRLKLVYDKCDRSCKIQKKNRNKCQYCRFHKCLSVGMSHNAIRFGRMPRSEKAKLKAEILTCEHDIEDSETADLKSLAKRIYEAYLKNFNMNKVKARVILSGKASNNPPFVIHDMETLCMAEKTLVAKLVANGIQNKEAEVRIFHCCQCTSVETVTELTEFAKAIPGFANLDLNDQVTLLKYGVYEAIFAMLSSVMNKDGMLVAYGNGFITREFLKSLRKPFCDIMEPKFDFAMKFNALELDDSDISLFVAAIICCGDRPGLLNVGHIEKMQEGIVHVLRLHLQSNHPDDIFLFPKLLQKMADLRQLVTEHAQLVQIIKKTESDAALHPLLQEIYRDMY

COc1ccc2nc(N)sc2c1
inactive: Potency [1] > 92 µM | Potency [2] > 92 µM | Potency [3] | Potency [4] | activity change, negative = cytotoxicity [5] -1.25% | outcome [6] | outcome [7] | outcome [8] | outcome [9] | outcome [10] | outcome [11] | Potency [12] | Potency [13] | Potency [14] | Potency [15] | Potency [16] | Potency [17] | Potency [18] | outcome [19] | max response [20] -0.146% and -0.816%

C=CCOC(=O)c1ccccc1C(=O)OCC=C
inactive: Potency [1] > 92 µM | Potency [2] > 92 µM | Potency [3] | Potency [4] | activity change, negative = cytotoxicity [5] -9.3% | outcome [6] | outcome [7] | outcome [8] | outcome [9] | outcome [10] | outcome [11] | Potency [12] | Potency [13] | Potency [14] | Potency [15] | Potency [16] | Potency [17] | Potency [18] | outcome [19] | max response [20] 16.2% and -0.609%

COc1c2ccoc2cc2oc(=O)ccc12
inactive: Potency [1] > 92 µM | Potency [2] > 92 µM | Potency [3] | Potency [4] | activity change, negative = cytotoxicity [5] -14.2% | outcome [6] | outcome [7] | outcome [8] | outcome [9] | outcome [10] | outcome [11] | Potency [12] | Potency [13] | Potency [14] | Potency [15] | Potency [16] | Potency [17] | Potency [18] | outcome [19] | max response [20] -2.53%

O=NO
inactive: Potency [1] > 92 µM | Potency [2] > 92 µM | Potency [3] | Potency [4] | activity change, negative = cytotoxicity [5] -3.1% and 3.16% | outcome [6] | outcome [7] | outcome [8] | outcome [9] | outcome [10] | outcome [11] | Potency [12] | Potency [13] | Potency [14] | Potency [15] | Potency [16] | Potency [17] | Potency [18] | outcome [19] | max response [20] 0.744% and -3.6%

Nc1ccc(S(=O)(=O)O)cc1
inactive: Potency [1] > 92 µM | Potency [2] > 92 µM | Potency [3] | Potency [4] | activity change, negative = cytotoxicity [5] 9.75% | outcome [6] | outcome [7] | outcome [8] | outcome [9] | outcome [10] | outcome [11] | Potency [12] | Potency [13] | Potency [14] | Potency [15] | Potency [16] | Potency [17] | Potency [18] | outcome [19] | max response [20] -1.01% and -2.98%

CCO[Si](CCCN)(OCC)OCC
inactive: Potency [1] > 92 µM | Potency [2] > 92 µM | Potency [3] | Potency [4] | activity change, negative = cytotoxicity [5] -8.88% | outcome [6] | outcome [7] | outcome [8] | outcome [9] | outcome [10] | outcome [11] | Potency [12] | Potency [13] | Potency [14] | Potency [15] | Potency [16] | Potency [17] | Potency [18] | outcome [19] | max response [20] -1.45% and -1.48%
